GC-A act: GC-A stimulated cGMP production enhancers – HEK293 GC-A cells, cGMP TR-FRET, EC30 ANP, primary screen. Atrial natriuretic peptide receptor 1 (Homo sapiens), P16066. 0% at EC30 ANP, 100% saturating ANP. activation, % at 10 µM. 370,000 tested, 0.14% active. AID 1671463, 2021; in the data active = activation above about 40%
APOBEC3G inh: APOBEC3G DNA deaminase inhibitors, primary screen, biochemical, fluorescence, single-stranded DNA substrate, uHTS; DNA dC->dU-editing enzyme APOBEC-3G (Homo sapiens), Q9HC16; recombinant A3G, ssDNA deamination FAM/TAMRA fluorescence; inhibition, % at 20 µM; 330,000 tested, 0.28% active;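 active = inhibition of at least 40% at 20 µM, with no more than 30% in the related APOBEC3A deaminase screen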;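 also: plate controls were DMSO wells with A3G for no effect and wells lacking A3G enzyme for full effect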
GC-B act: human GC-B receptor activators, primary screen, HEK293 GC-B cells, cGMP TR-FRET, EC30 CNP. activation, % at 10 µM. 0% at EC30 CNP, 100% saturating CNP. AID 1920062, 2024. Atrial natriuretic peptide receptor 2 (Homo sapiens), P20594. 370,000 tested, 0.11% active;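 active = activation at 10 µM reaching about 35% in either raw or pattern-adjusted values, limit read from the data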
FAS-TE inh: FAS thioesterase domain inhibitors, primary screen, biochemical, fluorescence intensity, uHTS | 360,000 tested, 0.67% active | recombinant FAS-TE, OMFH fluorogenic substrate, fluorescence endpoint | inhibition, % at 15 µM | Fatty acid synthase (Homo sapiens), P49327 | AID 602261, 2012;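 active = compounds whose normalised, plate-corrected inhibition of enzyme fluorescence in the single-dose primary screen is 50% or more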;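 also: 0% = DMSO with enzyme and 100% = substrate without enzyme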
A3A deaminase: APOBEC3A ssDNA deaminase inhibitors, primary screen, selectivity assay for APOBEC3G inhibitor project, biochemical, FAM/TAMRA oligo cleavage fluorescence. inhibition, % at 20 µM. 330,000 tested, 0.41% active. DNA dC->dU-editing enzyme APOBEC-3A (Homo sapiens), P31941. recombinant A3A, FAM/TAMRA ssDNA deamination fluorescence;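 active = at least 40% inhibition at 20 µM here, with at most 30% in a related deaminase screen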;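 also: plate controls were A3A with DMSO for no effect and wells lacking A3A enzyme for full effect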
Numbers without * were called inactive. Sampled rows, rich in hits. Any-hit rate of the full collection: about 1.4%.

Screening Cc1ccccc1-n1nc2c(c1NC(=O)c1cc3ccccc3oc1=O)CS(=O)(=O)C2 returned GC-A act 31, APOBEC3G inh -5, GC-B act 38* and A3A deaminase -1.
`Clc1ccc(N=c2ssnc2Cl)cc1` gave GC-A act 14, APOBEC3G inh 76*, GC-B act 24, FAS-TE inh -4 and A3A deaminase -1.
Screening CCCC(=O)Nc1nc(-c2ccc(Cl)s2)cs1 returned GC-A act 55*, APOBEC3G inh -5, GC-B act 1, FAS-TE inh 20 and A3A deaminase 0.
For COc1ccc(/C=C2\CC3(OC(=O)C4CCCC4)CCCN2C3)cc1 (stereo not drawn) the results were GC-A act -5 and GC-B act -4.
Screening CC(C)(C)c1ccc(-c2nnc(SCC(=O)c3ccc4ccccc4c3)n2-c2ccc(Cl)cc2)cc1 returned GC-A act 1 and GC-B act 2.
`O=C1OCCC1Sc1nnc(-c2cccc(Br)c2)o1` (stereo not drawn) gave GC-A act 60*, APOBEC3G inh -1, GC-B act 37*, FAS-TE inh -8 and A3A deaminase -1.
`C[C@@H]1CCCN1c1cccc2c1S(=O)(=O)N(C1CC1)CCCO2` gave GC-A act -2 and GC-B act 3.
O=c1cc(-c2ccccc2Cl)oc2c(NS(=O)(=O)c3cc(Cl)cc(Cl)c3O)ccc(O)c12 was read as APOBEC3G inh -9, FAS-TE inh 68* and A3A deaminase -1.
Cc1cccc(C(=O)N2CCC(N3CCC(C(=O)N4CCOCC4)CC3)CC2)c1 was read as GC-A act 1, APOBEC3G inh -7, GC-B act 3, FAS-TE inh -4 and A3A deaminase 0.
Screening N#Cc1c2c(c(Nc3ccc(F)cc3)n3c1nc1ccccc13)CCCC2 returned GC-A act 44*, GC-B act 12 and FAS-TE inh 3.
For O=C(O)c1cc([N+](=O)[O-])ccc1NCCCc1ccccc1 the results were GC-A act 1, APOBEC3G inh -2, GC-B act -12, FAS-TE inh 3 and A3A deaminase -1.
Screening O=[N+]([O-])c1ccc(S(=O)(=O)Nc2ccc(-c3ccc(N4CCCC4)nn3)cc2)cc1 returned GC-A act -4, APOBEC3G inh -1, GC-B act -7, FAS-TE inh 25 and A3A deaminase 2.
For O=C(Nc1ccccc1)OCCN1C(=O)CCC12CCC(c1ccccc1)CC2 (stereo not drawn) the results were GC-A act -6 and GC-B act -13.
For CC(C)(C)OC(=O)NCc1cc(F)ccc1/C=C/S(=O)(=O)NCc1ccc(F)cc1 the results were GC-A act -1 and GC-B act -3.
Screening CCOC(=O)CSc1cc(-c2ccccc2)nc2ncnn12 returned GC-A act 36, APOBEC3G inh -9, GC-B act 42*, FAS-TE inh -1 and A3A deaminase -3.
`Cc1ccc(-n2nnc3c(=O)oc4ccccc4c32)cc1` gave GC-A act -3, APOBEC3G inh -1, GC-B act 39*, FAS-TE inh 6 and A3A deaminase 6.
Screening COC(=O)c1cc(-c2ccc(Br)cc2)on1 returned GC-A act 59*, APOBEC3G inh -9, GC-B act 8, FAS-TE inh -5 and A3A deaminase -1.
`Cc1cccc(Cn2cc(COC(=O)Nc3ccc(F)cc3)nn2)c1` gave GC-A act 0 and GC-B act 3.
CCN(C[C@H]1[C@@H](c2ccc(C3=CCCC3)cc2)[C@H](CO)N1c1nc(C)c(C)s1)S(=O)(=O)c1ccccc1[N+](=O)[O-] was read as GC-A act 1 and GC-B act 2.
CC(C)(C)C(=O)COC(=O)CNC(=O)c1ccc(Oc2ccccc2)cc1 was read as GC-A act 42*, APOBEC3G inh 2, GC-B act -1, FAS-TE inh -2 and A3A deaminase 2.
N#Cc1c2c(c(Nc3ccccc3)n3c1nc1ccccc13)CCC2 was read as GC-A act 54*, APOBEC3G inh -2, GC-B act 8, FAS-TE inh 4 and A3A deaminase 35.
`CCCc1nn(C)c2c(=O)[nH]c(-c3cc(S(=O)(=O)Nc4ccc(NC(C)=O)cc4)ccc3OCC)nc12` gave GC-A act 41*, APOBEC3G inh -6, GC-B act 55*, FAS-TE inh 1 and A3A deaminase -4.
For CCCc1ccc(Oc2cn[nH]c2-c2ccc(O)cc2O)cc1 the results were GC-A act 40*, APOBEC3G inh -3, GC-B act 1, FAS-TE inh -150 and A3A deaminase -1.
O=C(COC(=O)CSc1nnc(-c2ccc(Cl)cc2)o1)NCc1ccc2c(c1)OCO2 was read as GC-A act 63*, APOBEC3G inh 2, GC-B act 4, FAS-TE inh -4 and A3A deaminase 3.
CCC(CO)Nc1cccc2c1S(=O)(=O)N(Cc1cn(Cc3ccc(Cl)cc3)nn1)Cc1ccccc1O2 (stereo not drawn) was read as GC-A act -2 and GC-B act -6.
CCn1cnc2c1c(=O)n(Cc1ccc(C(=O)OC)cc1)c(=O)n2Cc1ccccc1 was read as GC-A act -13, APOBEC3G inh -11, GC-B act 35*, FAS-TE inh 15 and A3A deaminase -4.
O=C1c2ccccc2C(Nc2ccc3c(c2)OCO3)N1Cc1ccco1 (stereo not drawn) was read as GC-A act 41*, APOBEC3G inh 16, GC-B act -2, FAS-TE inh 4 and A3A deaminase 3.

Screening results as filed in PubChem.
